KDM5B inhibitor = inhibitors of human KDM5B histone demethylase; KDM5B demethylase, FDH-coupled NADH fluorescence (FDH is formaldehyde dehydrogenase); Potency, µM (titrated, usually from 57.7 µM), usual class: inhibitors; Q9UGL1; AID 1347165; 2.6% of 220,000 active; active means well fitted inhibition curve with a large enough effect; inconclusive means small, poorly fitted or top-dose-only effect; inactive means no such curve, though single readings can be large or run the other way; further: potency means the concentration at half of the fitted maximal effect; 0% is about no effect; nearly all actives have a fitted effect of over 70% in size
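KDM5BΔAP (200 nM final) in 50 mM HEPES pH 7.5, 0.01% Tween-20 was preincubated 10 min at RT with compound over a concentration range. Substrate mix (H3K4me3 12.5 µM, α-KG 25 µM, Fe²⁺, ascorbate, NAD⁺, FDH) was added, and NADH fluorescence change over 30 min gave dose-response curves.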
IP6K1 inh = inhibitors of human IP6K1; Q92551; IP6K1 kinase, ADP-Glo luminescence, 2 h; active compounds read low; activity change, % (series mostly up to about 58 µM); 0.81% of 140,000 active; in the data active means activity change below about -25%; further: on the % scale 0 is the no-effect control and ±100 the full control effect
Target sequence (Q92551 whole entry, looked up): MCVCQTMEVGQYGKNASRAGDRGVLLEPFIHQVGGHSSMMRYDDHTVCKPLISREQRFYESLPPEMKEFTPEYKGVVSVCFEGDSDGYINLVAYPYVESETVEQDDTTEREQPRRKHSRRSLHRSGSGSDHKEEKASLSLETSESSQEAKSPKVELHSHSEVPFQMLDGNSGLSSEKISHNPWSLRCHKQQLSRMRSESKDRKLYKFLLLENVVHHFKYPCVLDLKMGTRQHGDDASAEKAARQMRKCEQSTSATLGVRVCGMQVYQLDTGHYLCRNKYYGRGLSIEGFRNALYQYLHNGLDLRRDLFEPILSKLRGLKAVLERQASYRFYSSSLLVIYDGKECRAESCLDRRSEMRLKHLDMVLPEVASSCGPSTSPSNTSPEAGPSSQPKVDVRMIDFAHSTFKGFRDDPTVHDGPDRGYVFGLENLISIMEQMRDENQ
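ADP-Glo luminescence measures ADP made by human IP6K1 during a 2 h RT reaction with ATP/IP6 (mix at 1.3 mM/130 uM); top library doses 57.5 and 19.1 uM final.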
* = called active by the depositor. Most compounds without a hit are left out; they make up all but 2.7% or so of the library.

What do the screens show for `CCCCn1c(=O)c(C(=O)N2CCN(C(=O)c3ccc(C(F)(F)F)cc3)CC2)nc2cccnc21`?
IP6K1 inh: 15

How did Cc1cc(CNC(=O)C2(C(N)=O)CC2)c2[nH]c(-c3ccccc3)c(C)c2c1 do in these assays?
KDM5B inhibitor: 28µM*; IP6K1 inh: 23

Results for O=C(COCc1nc2ccccc2c(=O)[nH]1)Nc1nc(-c2ccc3c(c2)CCCC3)cs1 ?
KDM5B inhibitor: inactive

Results for COc1ccccc1-c1cc(=O)c2cc(NS(=O)(=O)c3ccc(F)cc3)ccc2o1 ?
KDM5B inhibitor: inactive

How did Cc1ccccc1OCC(=O)NCc1ccc(Cn2cccn2)cc1 do in these assays?
KDM5B inhibitor: inactive

Results for COc1ncc(-c2cccc(COc3ccc4c(cnn4CC[S+](C)(=O)[O-])c3)c2)cn1 ?
KDM5B inhibitor: 35µM*; IP6K1 inh: 9

How did CN(CC(=O)Nc1nccs1)S(=O)(=O)c1ccc(Br)cc1 do in these assays?
KDM5B inhibitor: inactive

Results for O=C(Nc1ccc(Cl)cc1)c1nc2c(o1)CCN(Cc1cccc(F)c1F)CC2 ?
KDM5B inhibitor: 35µM*; IP6K1 inh: 1

What do the screens show for `COc1ccccc1-c1ccc(CN2CCCCC2C(=O)NC2CC2)cc1` (configuration not stated)?
IP6K1 inh: 23

How did O=C(NCc1ccnc2[nH]ccc12)c1cncc(Br)c1 do in these assays?
KDM5B inhibitor: inactive; IP6K1 inh: 1

Results for COc1cc(-c2cnc3n[nH]c(-c4ccc(F)cc4C)c3n2)ccn1 ?
KDM5B inhibitor: inconclusive; IP6K1 inh: 2

What do the screens show for `COc1ccc(CC(=O)N[C@@H]2CN(C)C[C@H]2CN(C)C)cc1`?
KDM5B inhibitor: inactive; IP6K1 inh: -17

Results for COC(=O)c1c(-c2csc(NC3CC3)n2)c(C)n(C(C)C)c1C ?
KDM5B inhibitor: inactive

Results for CC(C)CC(CNC(=O)c1nn(-c2ccccc2)c(=O)c2ccccc12)N1CCOCC1 (configuration not stated) ?
KDM5B inhibitor: inactive

How did Cc1oc2cc(OCC(N)=O)ccc2c(=O)c1Oc1ccccc1Br do in these assays?
KDM5B inhibitor: inactive

Results for COc1ccc(NC(=O)C2(C)CCc3cnc(N4CCOCC4)nc32)cc1 (configuration not stated) ?
KDM5B inhibitor: 40µM*; IP6K1 inh: 16

What do the screens show for `CC(NC(=O)C(C)(C)C)C(=O)N1CCN(c2ccccn2)CC1` (configuration not stated)?
KDM5B inhibitor: 28µM*; IP6K1 inh: 7

How did Clc1ccccc1C1(c2ccnc(C3CC3)n2)CCNCC1 do in these assays?
KDM5B inhibitor: inactive; IP6K1 inh: 5

What do the screens show for `O=C(NCCn1ccn2nc(-c3ccc(F)cc3)cc2c1=O)c1ccoc1`?
KDM5B inhibitor: inconclusive; IP6K1 inh: 1

What do the screens show for `COCCN1C(=O)c2ccccc2C(C(=O)NCc2ccc(Cl)cc2)C12CCCC2` (configuration not stated)?
KDM5B inhibitor: 25µM*; IP6K1 inh: -5

What do the screens show for `CN(C)Cc1nnc(C2CC(Nc3cncc(C(=O)N(C)C)n3)C2)n1C` (configuration not stated)?
KDM5B inhibitor: 28µM*; IP6K1 inh: 0

How did CC1(C(=O)NCC2CC2)CCCc2cnc(Nc3ccccc3)nc21 (configuration not stated) do in these assays?
KDM5B inhibitor: inactive; IP6K1 inh: -8

How did O=S(CCCOc1ccc(F)cc1)Cc1ccccc1 (configuration not stated) do in these assays?
KDM5B inhibitor: inactive

How did O=C(Nc1ccc(Cl)cc1)N1CCCN(c2ccc3nnc(-c4ccccc4)n3n2)CC1 do in these assays?
IP6K1 inh: 9

Results for O=C(Nc1ccc(Cl)cc1)NC1CCN(c2ccc3nnc(-c4ccccc4)n3n2)C1 (configuration not stated) ?
IP6K1 inh: 1

What do the screens show for `CCCCNC(=O)Cc1csc2nc(C)c(-c3cc(C)n(-c4ccccc4CC)n3)c(=O)n12`?
KDM5B inhibitor: 32µM*; IP6K1 inh: 9

What do the screens show for `Cc1ccc(CN2CCc3nc(C(=O)Nc4ccc(Cl)cc4)oc3CC2)cc1`?
KDM5B inhibitor: 35µM*; IP6K1 inh: -6
